Results published in PubChem BioAssay (Tox21).
Inconclusive results are not listed. The source made the active and inactive calls. Unless noted, the call rests on the fitted dose curve; in most records, active means well fitted curve in the direction sought with a large enough effect in the repeat runs; inconclusive means weak or mixed curves; inactive means no such curve, though single readings can be large; an effect the other way counts as inactive or inconclusive.

Legend:
[1] = molecular target: Nuclear receptor subfamily 1 group I member 3 (Homo sapiens) (UniProt Q14994); assay: qHTS assay to identify small molecule antagonists of the constitutive androstane receptor (CAR) signaling pathway (AID 1224838);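 further: HepG2 cells stably expressing hCAR with CYP2B6 luciferase reporter stimulated by CITCO; nearly all actives have a fitted effect of over 40% in size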; further: potency means the concentration at half of the fitted maximal effect
Chain of Nuclear receptor subfamily 1 group I member 3 (Homo sapiens) (Q14994 whole entry, looked up): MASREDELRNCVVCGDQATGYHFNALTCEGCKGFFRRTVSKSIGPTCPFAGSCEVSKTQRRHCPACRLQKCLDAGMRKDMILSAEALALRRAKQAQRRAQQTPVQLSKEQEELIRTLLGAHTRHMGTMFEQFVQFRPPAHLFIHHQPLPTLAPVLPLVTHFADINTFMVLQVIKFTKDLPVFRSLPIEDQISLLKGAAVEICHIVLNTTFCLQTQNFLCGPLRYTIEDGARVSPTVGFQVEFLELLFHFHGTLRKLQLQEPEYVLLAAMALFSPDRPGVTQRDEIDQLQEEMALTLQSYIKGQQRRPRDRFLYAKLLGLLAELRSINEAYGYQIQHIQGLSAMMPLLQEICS
In short: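 Antagonist mode used CITCO at a final 50 nM to activate CAR in human hepatoma HepG2 cells carrying stable hCAR and a 2.2 kb CYP2B6 promoter-luciferase construct. Compounds were tested at 15 concentrations over 24 h, with luminescence as the end point.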

[2] = molecular target: Nuclear receptor subfamily 1 group I member 3 (Homo sapiens) (UniProt Q14994); assay: qHTS assay to identify small molecule agonists of the constitutive androstane receptor (CAR) signaling pathway (AID 1224839); further: nearly all actives have a fitted effect of over 15% in size; further: potency means the concentration at half of the fitted maximal effect
In short: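 Compounds tested at 15 concentrations on HepG2 cells stably harbouring hCAR and CYP2B6-2.2kb reporter constructs, co-treated with PK11195 (0.75 uM final), 24 h at 37 C; luminescent reporter signal quantified.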

[3] = qHTS assay to identify small molecule antagonists of the estrogen related receptor signaling pathway with the pleiotropic PPARgamma coactivator (PGC) from Tox21 10K library - cell viability counter screen (AID 1224840; active means well fitted cell-killing curve with a large enough effect in the repeat runs, not every such curve was filed as active; further: nearly all actives have a fitted effect of over 40% in size; further: potency means the concentration at half of the fitted maximal effect)
In short: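 Multiplexed viability counter screen in the PGC/ERR cell line: cells treated with DMSO-dissolved compounds for 17.5 hours at 37 C, then viability measured as CellTiter-Fluor fluorescence.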

[4] = molecular target: Thyrotropin receptor (Homo sapiens) (UniProt P16473); assay: qHTS assay to identify small molecule agonists of the thyroid stimulating hormone receptor (TSHR) signaling pathway (AID 1224843; calls by dose curve; further: nearly all actives have a fitted effect of over 45% in size)
Chain of Thyrotropin receptor (Homo sapiens) (P16473 whole entry, looked up): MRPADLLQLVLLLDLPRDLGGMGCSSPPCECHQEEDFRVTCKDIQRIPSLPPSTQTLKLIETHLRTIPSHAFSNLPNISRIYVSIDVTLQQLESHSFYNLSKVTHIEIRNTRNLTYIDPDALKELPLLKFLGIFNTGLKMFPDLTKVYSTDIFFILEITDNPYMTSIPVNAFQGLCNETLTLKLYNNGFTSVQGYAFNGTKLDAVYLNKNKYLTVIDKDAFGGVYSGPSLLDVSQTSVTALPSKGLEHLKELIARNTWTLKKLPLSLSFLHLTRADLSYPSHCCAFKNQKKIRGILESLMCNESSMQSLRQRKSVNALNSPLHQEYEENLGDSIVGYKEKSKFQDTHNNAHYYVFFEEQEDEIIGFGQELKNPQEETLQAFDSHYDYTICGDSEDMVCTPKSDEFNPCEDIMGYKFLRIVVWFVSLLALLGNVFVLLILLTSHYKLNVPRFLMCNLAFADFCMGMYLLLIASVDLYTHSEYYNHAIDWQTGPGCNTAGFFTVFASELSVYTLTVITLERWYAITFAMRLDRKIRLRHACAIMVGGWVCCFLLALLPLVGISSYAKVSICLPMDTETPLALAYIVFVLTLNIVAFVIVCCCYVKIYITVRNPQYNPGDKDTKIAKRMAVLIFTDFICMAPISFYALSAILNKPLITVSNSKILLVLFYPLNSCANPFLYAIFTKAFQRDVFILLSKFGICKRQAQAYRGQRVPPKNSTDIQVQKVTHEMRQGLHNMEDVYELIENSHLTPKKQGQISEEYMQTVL
In short: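 HEK293/TSHR, 800 cells/well; cpd 30 min RT; add cAMP-d2 + anti-cAMP-cryptate, 1 h RT; fluorescence read on plate reader. 15-pt titration, n=3.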

[5] = qHTS assay to identify small molecule agonists of the hypoxia (HIF-1) signaling pathway - cell viability counter screen (AID 1224844; calls by dose curve; further: nearly all actives have a fitted effect of over 50% in size; further: potency means the concentration at half of the fitted maximal effect)
In short: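 Cytotoxicity was measured in parallel with the HRE-driven beta-lactamase readout: after 17 hrs of compound exposure at 37C, HRE-bla ME-180 cells received CellTiter-Glo and luminescence was recorded 30 min later.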

[6] = qHTS assay to identify small molecule agonists of H2AX (AID 1224845; active means well fitted activation curve with a large enough effect in the signal ratio in the repeat runs, not every such curve was filed as active; the % refers to the signal ratio; further: potency means the concentration at half of the fitted maximal effect)
In short: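 Wild-type CHO-K1 cells, plated overnight, exposed 3hr at 37C to 15 concentrations (0.76% DMSO final). Lysed, then HTRF anti-pH2AX (S139) cryptate and anti-H2AX-d2 antibodies, 24 hr room temperature; 665/620 nm emission read.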

[7] = qHTS assay to identify small molecule agonists of the hypoxia (HIF-1) signaling pathway (AID 1224846; active means well fitted activation curve with a large enough effect in the signal ratio in the repeat runs, not every such curve was filed as active; the % refers to the signal ratio)
In short: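 Compounds from the Tox21 10K library, dissolved in DMSO, are tested for induction of a hypoxia response element–controlled beta-lactamase reporter in ME-180 cells. Exposure lasts 17 hrs at 37C after a 5 hr settling period, followed by CCF4-AM FRET substrate.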

[8] = qHTS assay to identify small molecule agonists of H2AX - cell viability counter screen (AID 1224847; calls by dose curve; further: nearly all actives have a fitted effect of over 30% in size; further: potency means the concentration at half of the fitted maximal effect)
In short: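 Compounds tested at 15 concentrations were incubated 3 hr at 37C with wild-type CHO-K1 cells; cellular ATP-based luminescence (CellTiter-Glo) indicated viability.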

[9] = qHTS RealTime-Glo MT Cell Viability Assay in HepG2 cells - 24 hour (AID 1224867); further: nearly all actives have a fitted effect of over 50% in size
In short: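 Compound treatment began 5 h after plating HepG2 cells (600/well) with NanoLuc luciferase and prosubstrate. Plates stayed at 37 C for 40 h; luminescence was captured at six time points, 0 h through 40 h.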

[10] = qHTS RealTime-Glo MT Cell Viability Assay in HepG2 cells - 40 hour (AID 1224870); further: nearly all actives have a fitted effect of over 50% in size; further: potency means the concentration at half of the fitted maximal effect
In short: (§1)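 HepG2 cells (600/well) mixed with RealTime-Glo MT reagent, settled 5 h at 37 C/5% CO2 before compound addition. Nonlytic NanoLuc luminescence from viable-cell prosubstrate reduction read repeatedly during 40 h treatment at 37 C.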

[11] = A CellTox Green Cytotoxicity Assay to monitor cytotoxicity in HEK293 cells - 40 hour (AID 1224871); further: nearly all actives have a fitted effect of over 45% in size; further: potency means the concentration at half of the fitted maximal effect
In short: (§2)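 Cells (HEK293, 600/well) and dye reagent are dispensed together. After 5 h at 37 C, 23 nL compound is pinned in. Plates stay at 37 C for 40 h with fluorescence read at 0h, 8h, 16h, 24h, 32h and 40h.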

[12] = A CellTox Green Cytotoxicity Assay to monitor cytotoxicity in HEK293 cells - 0 hour (AID 1224869); further: nearly all actives have a fitted effect of over 50% in size
In short: as §2

[13] = qHTS RealTime-Glo MT Cell Viability Assay in HEK293 cells - 32 hour (AID 1224868); further: nearly all actives have a fitted effect of over 50% in size; further: potency means the concentration at half of the fitted maximal effect
In short: (§3)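 Quantitative high-throughput screen of the Tox21 10K library in HEK293: cells and RealTime-Glo reagents plated together, compound added at 5 h, luminescence monitored through 40 h at 37 C.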

[14] = qHTS RealTime-Glo MT Cell Viability Assay in HEK293 cells - 16 hour (AID 1224872); further: nearly all actives have a fitted effect of over 50% in size; further: potency means the concentration at half of the fitted maximal effect
In short: as §3

[15] = qHTS RealTime-Glo MT Cell Viability Assay in HepG2 cells - 8 hour (AID 1224873); further: nearly all actives have a fitted effect of over 55% in size; further: potency means the concentration at half of the fitted maximal effect
In short: as §1

[16] = qHTS RealTime-Glo MT Cell Viability Assay in HEK293 cells - 40 hour (AID 1224874); details: RealTime-Glo luminescence; max response: hits give low values; further: nearly all actives have a fitted effect of over 50% in size; further: potency means the concentration at half of the fitted maximal effect
In short: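 Real-time viability in HEK293: signal arises when living cells convert a prosubstrate for NanoLuc in the medium, so luminescence tracks viable cell number. Compound (23 nL, DMSO) added 5 h post-seeding; kinetic reads at 0–40 h, 37 C.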

[17] = qHTS assay to identify small molecule agonists of the estrogen related receptor signaling pathway with the pleiotropic PPARgamma coactivator (PGC) from Tox21 10K library (AID 1224842); further: nearly all actives have a fitted effect of over 15% in size
In short: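 PGC/ERR reporter cell line, 2,000 cells per well, incubated 6 h at 37 C before 23 nL compound in DMSO was added. After 18 h at 37 C, One-Glo luminescence read following 30 min at room temperature.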

[18] = qHTS assay to identify small molecule antagonists of the estrogen related receptor (ERR) signaling pathway from Tox21 library (AID 1224848); further: nearly all actives have a fitted effect of over 50% in size; further: potency means the concentration at half of the fitted maximal effect
In short: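 Compounds dissolved in DMSO are pin-transferred onto ERR reporter cells (2,000 per well) that have settled for 6 h at 37 C. Plates then incubate 18 h at 37 C before ONE-Glo luciferase reagent and a luminescence read 30 min later.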

[19] = qHTS assay to identify small molecule agonists of the estrogen related receptor (ERR) signaling pathway from Tox21 library (AID 1224849; calls by dose curve; further: nearly all actives have a fitted effect of over 15% in size); details: ERR reporter cell line, ONE-Glo luciferase, 18 h; at 92.4 µM (top of the series) unless noted
In short: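 Cells carrying the ERR reporter were plated and allowed to settle for 6 h, exposed to library compounds for 18 h at 37 C, then lysed with ONE-Glo and luminescence measured.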

[20] = qHTS assay to identify small molecule antagonists of the estrogen related receptor signaling pathway with the pleiotropic PPARgamma coactivator (PGC) from Tox21 10K library (AID 1224841; call rule not given here)
In short: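 Steps: plate 2,000 PGC/ERR cells per well; incubate 6 h at 37 C with 5% CO2; transfer compounds from DMSO stocks by pin tool; incubate 18 h at 37 C; add One-Glo; measure luminescence 30 min later.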
On the % scale 0 is the no-effect control and ±100 the full control effect.

C=COCCCC
inactive: Potency [1] | Potency [2] | Potency [3] | Potency [4] | Potency [5] | Potency [6] | Potency [7] | Potency [8] | Potency [9] | Potency [10] | Potency [11]

O=C(CCN1CCC(c2ccccc2)C1)c1ccc2c(c1)OCCO2 (stereo unspecified)
inactive: Potency [1] | Potency [2] | Potency [3] | Potency [4] | Potency [12]
active: Potency [10] 21.3 µM

Cc1ccc2sc3cccc(C)c3c2c1
inactive: Potency [1] | Potency [3] | Potency [4] | Potency [5] | Potency [6] | Potency [8] | Potency [9] | Potency [13] | Potency [10] | Potency [11] | Potency [14] | Potency [15] | max response [16] 12.7%
active: Potency [2] 27.3 µM

CCn1c2ccccc2c2ccccc21
active: Potency [2] 27.3 µM
inactive: Potency [1] | Potency [3] | Potency [4] | Potency [5] | Potency [6] | Potency [7] | Potency [8] | Potency [9] | Potency [13] | Potency [12] | Potency [10] | max response [16] -15.2%

CCOC=C(C(=O)OCC)C(=O)OCC
inactive: Potency [1] | Potency [2] | Potency [3] | Potency [4] | Potency [5] | Potency [6] | Potency [7] | Potency [8] | Potency [9] | Potency [13] | Potency [12] | Potency [10] | Potency [14] | max response [16] -0.307%

CCOC(=O)OC(=O)OCC
inactive: Potency [1] | Potency [2] | Potency [3] | Potency [4] | Potency [5] | Potency [6] | Potency [8] | Potency [9] | Potency [13] | Potency [12] | Potency [10] | Potency [14] | Potency [15] | max response [16] 18.5%

c1ccc(-c2ccccc2-c2ccccc2)cc1
active: Potency [2] 27.3 µM
inactive: Potency [1] | Potency [3] | Potency [9] | Potency [13] | Potency [12] | Potency [10] | Potency [11] | Potency [14] | Potency [15] | max response [16] -10.2%

N#Cc1ccc(C/C(=N/NC(=O)Nc2ccc(OC(F)(F)F)cc2)c2cccc(C(F)(F)F)c2)cc1
inactive: Potency [1] | Potency [2] | Potency [3] | Potency [4] | Potency [6] | Potency [8] | Potency [13] | Potency [12] | Potency [14] | max response [16] -2.78%

O=C(Cl)c1ccc(Cl)cc1Cl
inactive: Potency [1] | Potency [2] | Potency [3] | Potency [5] | Potency [7] | Potency [8] | Potency [15]
active: Potency [6] 101 µM | Potency [11] 49 µM

CCNc1nc(NC(C)(C)C)nc(OC)n1
inactive: Potency [1] | Potency [3] | Potency [4] | Potency [5] | Potency [6] | Potency [7] | Potency [8] | Potency [12] | Potency [10] | Potency [11] | Potency [14]
active: Potency [2] 30.6 µM

CCOC(=O)[C@H](O)[C@@H](O)C(=O)OCC
inactive: Potency [1] | Potency [2] | Potency [3] | Potency [5] | Potency [6] | Potency [8] | Potency [9] | Potency [13] | Potency [10] | Potency [11] | Potency [14] | Potency [15] | max response [16] 5.68%

c1ccc2cc3c4ccccc4c4ccccc4c3cc2c1
active: Potency [1] 10.9 µM | Potency [5] 22 µM | Potency [8] 101 µM
inactive: Potency [2] | Potency [3] | Potency [4] | Potency [13] | Potency [12] | Potency [10] | Potency [14] | Potency [15] | max response [16] -2.98%

ClC(c1ccccc1)(c1ccccc1)c1ccccc1
active: Potency [2] 21.7 µM
inactive: Potency [1] | Potency [3] | Potency [5] | Potency [6] | Potency [7] | Potency [8] | Potency [9] | Potency [13] | Potency [12] | Potency [10] | Potency [14] | Potency [15] | max response [16] -24.6%

CC/C(=C(/c1ccc(O)cc1)c1ccc(OCCN(C)C)cc1)c1ccccc1
active: Potency [1] 35.9 µM | Potency [3] 32 µM | Potency [8] 41.9 µM | Potency [18] 18 µM | Potency [13] 9.11 µM | Potency [10] 12.9 µM | Potency [11] 20.4 µM | Potency [14] 12.9 µM | Potency [15] 28.8 µM | Potency [16] 8.12 µM
inactive: Potency [2] | Potency [17] | activity change, positive = activation [19] -77.3% [at 42.5 µM] | Potency [12]

CC1CCC(C(C)(C)O)CC1 (stereo unspecified)
inactive: Potency [1] | Potency [2] | Potency [3] | Potency [5] | Potency [6] | Potency [7] | Potency [8] | Potency [9] | Potency [13] | Potency [12] | Potency [10] | Potency [11] | Potency [14] | Potency [15] | max response [16] 0.893%

SC1CCCCC1
inactive: Potency [1] | Potency [2] | Potency [20] | Potency [17] | Potency [4] | Potency [5] | Potency [6] | Potency [7] | Potency [8] | Potency [18] | activity change, positive = activation [19] 7.84% | Potency [13] | Potency [12] | Potency [10] | Potency [11] | Potency [14] | Potency [15] | max response [16] 6.15%

C=C1CC[C@H]2O[C@]2(C)CC[C@@H]2[C@@H]1CC2(C)C
inactive: Potency [1] | Potency [2] | Potency [20] | Potency [17] | Potency [4] | Potency [5] | Potency [6] | Potency [7] | Potency [8] | Potency [18] | activity change, positive = activation [19] 2.38% | Potency [9] | Potency [12] | Potency [10] | Potency [11] | Potency [15]
